# Compounds without any hit were thinned out: in the full panel of roughly 83,000, 20% have a hit.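 Results are percent growth after 48 hours of single-concentration exposure. 100 means growth as in untreated cells, lower positive values show inhibition; negative values down to -100 show cell death.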 Values without a mark were called inactive. The source made the active and inactive calls. The calls were made as follows: active = growth percent below 10; inactive = the rest.
# Tested on: MDA-MB-468 breast
# Test: NCI-60 one-dose screen, 48 h (100 = growth as untreated, 0 = no growth, -100 = all killed)
# Conditions: 10 µM unless noted
row,SMILES,growth
1,CC[N+](CC)=c1ccc2nc3c(cc(NCc4ccccc4)c4ccccc43)oc-2c1,-88.7% (active)
2,CCN(CC)Cc1cc(Nc2c3ccccc3nc3cc(Cl)ccc23)ccc1O,-72.4% (active)
3,COc1ccc(/C=C2\CCc3ccccc3C2=O)cc1,76.7%
4,O=C1[C@H]2Cc3c([nH]c4ccccc34)[C@@H](c3ccc(Cl)cc3)N2C(=O)CN1C1CCN(Cc2c(Cl)cccc2Cl)CC1,98.3%
5,S=C(c1ccccc1)N1CCN(c2cccc(Cl)c2)CC1,105%
6,O=c1[nH]nnc2c1ncn2C1OC(CO)C(O)C1O (stereo not given),40.1%
7,COc1cc(/C=C/c2cc(/C=C/c3ccc(O)c(OC)c3)n(-c3c(C)cccc3C)c(=O)n2)ccc1O,-16.4% (active)
8,Nc1ncnc2c1nc(N)n2C1OC(CO)C(O)C1O (stereo not given),-73.6% (active)
9,O=C1NCN(c2ccccc2)C12CCN(CCCC(c1ccc(F)cc1)c1ccc(F)cc1)CC2,43%
10,COC(=O)/C=C1/SC(=Nc2ccc(C)cc2)N(CCc2c[nH]c3ccc(O)cc23)C1=O,48%
11,CC1(C)CC[C@]2(CN)CC[C@]3(C)C(=CC[C@@H]4[C@@]5(C)CCCNC(C)(C)[C@@H]5CC[C@]43C)[C@H]2C1,96.1%
12,CCc1oc2ccccc2c1C(=O)c1cc(Br)c(O)c(Br)c1,6.28% (active)
13,Cc1ccc(/C=C(\C#N)c2cc3ccccc3[nH]2)cc1,43.2%
14,CC(=O)c1cc(C(=O)N2c3ccccc3Sc3ccccc32)n2ccc3ccccc3c12,43.4%
15,CCCC(=O)Oc1ccc(/C(=C(\C)c2ccc(OC)cc2)c2ccc(OCCN3CCCCC3)cc2)cc1,68.6%
16,CCOC(=O)C1=C(N)Oc2c(sc3c(F)cccc23)C1c1ccc(O)cc1 (stereo not given),15.3%
17,Cc1cc2c(cc1C)NC1=C(N2)OC(c2c3ccccc3cc3ccccc23)C1=O (stereo not given),-18.6% (active)
18,CCCCCCCCN(CCCCCCCC)C(=N)c1ccnc2ccccc12,-75.5% (active)
19,NNc1ccc(Cl)cc1Cl,91.5%
20,CC(C)(C#N)c1cc(C(=O)Nc2cc(Nc3ncccc3-c3ncnc4nc[nH]c34)ccc2F)cc(C(F)(F)F)c1,90.2%

row,SMILES,growth
1,Cc1cc(N2CCOCC2)nc(N(CCNc2ccnc3cc(Cl)ccc23)Cc2cccs2)n1,-15.2% (active)
2,COc1ccc(-c2cc(-c3cccnc3)nc3sc4c(=O)[nH]c(-c5ccc(Cl)cc5)nc4c23)cc1OC,97.8%
3,Nc1c(Cl)cc([N+](=O)[O-])cc1Br,92.3%
4,Cc1cc(C)c(NC(=O)c2sc3nc4c(cc3c2N)CN(Cc2ccccc2)CC4)c(C)c1,14%
5,CC(C)(C)c1ccc(S(=O)(=O)O)s1,109%
6,O=C(CSc1nc2ccccc2c(=O)n1-c1ccccc1)Nc1cccc(C(=O)/C=C/c2ccccc2)c1,91.3%
7,CCNCCNc1cc(-c2ccc(C(F)(F)F)cc2)c(C#N)c2nc3ccccc3n12,-73.6% (active)
8,C[C@]12CC[C@@H]3c4ccc(O)c([N+](=O)[O-])c4CC[C@H]3[C@@H]1CC[C@@H]2NS(=O)(=O)c1ccc(C(F)(F)F)cc1,25.2%
9,COc1cc(C2CC(c3ccc(Nc4ccnc5cc(Cl)ccc45)cc3)=NN2C=O)cc(OC)c1OC (stereo not given),-7.9% (active)
10,COc1ccc(C2=CN3CC=CC3CC2=O)cc1 (stereo not given),95.3%
11,Cc1cc(C(O)(c2ccc(Nc3ccccc3)cc2)c2ccc(Nc3ccc(S(=O)(=O)O)cc3)cc2)ccc1N (stereo not given),-71.3% (active)
12,COC(=O)c1cnc2c(c1)Oc1ccccc1-c1ccnn1-2,101%
13,CN1C(=O)C(C2=NNC(c3ccccc3C(=O)O)C2)C(=O)N(C)C1=O (stereo not given),96.4%
14,C#Cc1ccc(NC(=O)c2ccc(/C=C/C(=O)c3nccn3C)cc2)c(F)c1,32.3%
15,Cn1cc(-c2nc(-c3c[nH]c4ccncc34)cs2)c2cc(Br)ccc21,-71.8% (active)
16,N#CC(C#N)=C1NC(c2ccccc2)=C(c2ccccc2)C(c2ccccc2Cl)=C1C#N,129%
17,COc1cc(C(=O)n2nc(NCCCc3ccccc3)c3cc(N)ccc32)cc(OC)c1OC,91.4%
18,COc1cc(Nc2nc(NCCN)nc3cc[nH]c(=O)c23)cc(OC)c1,3.37% (active)
19,CCCCCCCCCCCCCCCCCCOc1ccccc1CC(=O)OCC[N+](C)(C)C,-38.9% (active)
20,Cc1ccc2c(C(C[N+](=O)[O-])c3ccccc3)c(-c3ccccc3)[nH]c2c1 (stereo not given),-9.08% [9.5 µM] (active)
